# Compound activity from PubChem BioAssay.
# A selection: hits, their analogues and other compounds. The true share with any hit is near 1.2%.
# BCLXL inh: Bcl-xL (human) inhibition | Q07817 | GST-Bcl-xL / FITC-Bim BH3 peptide fluorescence polarization | inhibition, % at 10.9 µM | 320,000 tested, 0.7% active;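 active means inhibition above the mean of all tested compounds plus 3 SD, cutoff set per campaign, cut at about 30% in these data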;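 further: 0% = DMSO wells and 100% = unlabeled Bim-BH3 peptide competitor; inhibitors lower millipolarization by displacing the labeled peptide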
# Target sequence (Q07817 whole entry, looked up): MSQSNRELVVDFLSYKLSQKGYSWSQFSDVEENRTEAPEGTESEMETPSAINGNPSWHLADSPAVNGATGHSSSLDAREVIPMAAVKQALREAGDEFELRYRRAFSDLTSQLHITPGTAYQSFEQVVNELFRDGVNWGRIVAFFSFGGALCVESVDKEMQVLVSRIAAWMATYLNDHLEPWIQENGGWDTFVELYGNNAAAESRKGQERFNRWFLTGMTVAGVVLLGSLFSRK
# E coli Lon inh: inhibits E. coli Lon protease; inhibition, % at 7.94 µM; purified E. coli Lon protease, fluorescence polarization; P0A9M0; 360,000 tested, 0.42% active; in the data active means inhibition above about 13%, passing the limit was not always enough;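 further: 0% = enzyme with probe and DMSO and 100% = no enzyme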
# GLD-1 TGE inh: GLD-1-TGE RNA interaction inhibition (C. elegans); inhibition, % at 5.96 µM; Q17339; 320,000 tested, 0.44% active; purified GLD-1 + fluorescein TGE RNA, fluorescence polarization;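 active means percent inhibition above a per-plate cutoff, the plate mean of test compounds plus 3 SD, cut at about 30% in these data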;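 further: 0% = DMSO wells with GLD-1 and probe and 100% = wells lacking GLD-1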
# Target sequence (Q17339 whole entry, looked up): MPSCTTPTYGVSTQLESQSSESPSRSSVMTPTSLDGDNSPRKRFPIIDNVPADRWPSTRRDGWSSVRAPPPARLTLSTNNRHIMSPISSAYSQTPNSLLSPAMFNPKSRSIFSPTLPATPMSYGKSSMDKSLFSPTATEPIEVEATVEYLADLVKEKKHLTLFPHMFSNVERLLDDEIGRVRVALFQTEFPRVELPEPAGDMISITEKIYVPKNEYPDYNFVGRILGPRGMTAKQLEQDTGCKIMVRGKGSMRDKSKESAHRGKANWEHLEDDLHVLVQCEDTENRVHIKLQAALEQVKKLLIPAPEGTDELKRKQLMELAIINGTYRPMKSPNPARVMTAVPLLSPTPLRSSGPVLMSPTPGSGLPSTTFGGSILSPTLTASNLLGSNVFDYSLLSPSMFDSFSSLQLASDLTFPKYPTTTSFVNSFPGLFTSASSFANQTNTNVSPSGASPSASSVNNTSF
# MEX-5 binding: C. elegans MEX-5 TCR-2 RNA binding activity. Q9XUB2. MEX-5/FITC-TCR2 RNA binding, fluorescence polarization; active compounds read low. activity score (negative = inhibition of binding), % at 10 µM. 300,000 tested, 0.38% active;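 active means inhibition past about -25% in most replicates, and total fluorescence under double the plate's negative control median, limit read from the data; inconclusive means replicates evenly split on the limit, or fluorescence at least double controls; inactive means too little inhibition in most replicates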;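 further: 0% = DMSO and -100% = 5 µM competing unlabeled TCR2 RNA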
# C-LANA FP: blocks KSHV LANA C-terminal domain binding to DNA; inhibition, % at 9 µM; AID 504423; 340,000 tested, 0.078% active; MBP-C-LANA/FAM-LBS DNA binding, fluorescence polarization;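 active means highest replicate inhibition at or above 60% at 9 µM, even if other replicates fall short; inactive means all replicates below 60% inhibition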;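 further: 0% = neutral control wells and 100% = 4 µM acridine orange control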
# Keap1-Nrf2 PPI: inhibitors of human Keap1-Nrf2 protein-protein interaction | Q14145 | Keap1 Kelch-Nrf2 peptide fluorescence polarization, 1536-well | inhibition, % at 9.4 µM | 340,000 tested, 0.15% active; in the data active means inhibition above about 12%; inconclusive means no clear call, values can overlap the other calls; inactive means below about 7.3%;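 further: human Keap1 Kelch domain with fluorescein labeled Nrf2 9mer peptide probe; 0% = neutral control wells and 100% = peptide positive control; higher means more block of Keap1 binding to Nrf2 peptide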
# Active calls of the source: *; ? = inconclusive; . = no result given.
SMILES,BCLXL inh,E coli Lon inh,GLD-1 TGE inh,MEX-5 binding,C-LANA FP,Keap1-Nrf2 PPI
Cc1cc(=O)c(C(=O)c2ccccc2)c(C)o1,37.1*,14.2,6.4,-0.3,0.9,1.5
CC(=O)N1CCN(c2nc(CC(C)C)c3c(c2C#N)CCC3)CC1,166.4*,6.1,156.9*,-0.8,0.9,-5.1
COc1cc(NC(=O)CN2C(=O)C(=O)N(CC(C)C)C2=O)cc(OC)c1,.,4.1,.,.,1.3,-5.1
COc1cc([N+](=O)[O-])cc(/C=N/NC(=O)Cn2cncn2)c1O,3.6,-13.5,1.4,-11.9,-2.0,-2.6
CC(=O)Nc1cc2c(c(Cl)c1Cl)-c1ccccc1C2=O,.,-1.2,.,.,-1.9,-3.1
Cc1ccc(S(=O)(=O)c2cc3c(=O)n4cccc(C)c4nc3n(CC3CCCO3)c2=N)cc1C (stereo not given),0.2,4.7,-4.3,-4.0,-2.5,1.5
O=C1NCCCC2c3c(cc(Br)c(O)c3Br)OC12N1CCOCC1 (stereo not given),4.5,8.7,-0.7,-1.9,1.1,-0.1
Cc1cc(C(=O)O)ccc1-c1ccc(/C=C2\SC(=O)N(CC(=O)Nc3ccc4c(c3)OCO4)C2=O)o1,.,6.0,.,.,10.5,13.5*
COc1ccc(CCn2c(=N)c(C(=O)NC3CCCCC3)cc3c(=O)n4ccccc4nc32)cc1,8.6,-2.9,0.3,-45.3*,0.4,-5.2
Cc1c(CN2CCCCC2)c(O)n(CCCO)c(=O)c1C#N,35.3*,-2.0,27.1,-45.7*,10.7,-2.2
COc1ccc(NC(=O)C2CCCN2S(=O)(=O)c2ccc(Cl)cc2)cc1 (stereo not given),-1.1,-2.3,8.7,0.5,0.7,-5.6
CCCOC(=O)c1ccc(-c2ccc(C=O)o2)cc1,-1.2,4.8,5.5,-1.8,1.8,-1.9
Cn1cccc1C(=O)OCc1ccc(C(C)(C)C)cc1,0.3,-1.3,2.6,0.7,-0.5,-0.9
C=CCCC(=O)N1C[C@H]2CCN(C)[C@H]2C[C@H]1c1ccc(Br)cc1,.,-6.0,.,.,.,.
CCOC(=O)c1c2c3c(cccc3[nH]c1=O)C(=O)c1ccccc1-2,53.6*,-2.1,21.5,-5.6,1.9,-1.1
O=C(COc1cc2oc(=O)c3c(c2cc1Cl)CCCC3)N1C[C@H]2C[C@@H](C1)c1cccc(=O)n1C2,0.2,-1.0,-7.5,0.8,1.2,1.3
CC1(OC(=O)c2cnc3ccccc3n2)C(=O)C=C2C=C(c3ccc(C#N)cc3)OC=C2C1=O (stereo not given),25.1,.,47.3*,-8.1,.,.
Cn1cccc1C(C#N)c1ncc(C(F)(F)F)cc1Cl (stereo not given),2.8,-2.6,14.3,1.7,-1.0,2.7
Cc1cc(C(=O)NCCN2CCCCC2C)n(-c2ccccc2)n1 (stereo not given),15.2,2.4,8.8,-15.0,3.4,-0.8
COc1cccc(NC(=O)COC(=O)c2ccc(F)cc2F)c1,3.5,-7.3,1.5,-1.2,15.5,2.2
CCCNC(=O)c1ccccc1NC(=O)COc1cccc2c1OC(C)(C)C2,-0.9,4.3,-0.4,3.5,-1.3,-2.5
Cn1cc(/C=C/c2cc[n+](C)cc2)c2cc(F)ccc21,28.5,-318.2,76.6*,?,-13.7,-192.2
O=S1(=O)CC(O)C(O)CS1 (stereo not given),.,3.9,.,.,.,.
N#CC1(C#N)C(C(N)=O)C1c1ccccc1 (stereo not given),0.7,-9.4,0.9,3.4,-2.0,-7.0
O=c1[nH]c2cc3c(cc2cc1CN(Cc1cccnc1)Cc1nnnn1Cc1ccco1)OCCO3,33.6*,-0.2,5.9,-2.7,3.6,-11.8
SMILES,BCLXL inh,E coli Lon inh,GLD-1 TGE inh,MEX-5 binding,C-LANA FP,Keap1-Nrf2 PPI
Cc1cc2cc(CNC(=O)NC3CCCCC3)ccc2n1C,5.5,-12.0,6.2,1.7,3.2,-0.7
CC(C)(C)c1ccc(/C=N/NC(=S)Nc2cccnc2)cc1,5.6,.,0.8,-1.1,.,.
Cc1cccn2c(=O)c3cc(C(N)=S)c(=N)n(CCCOC(C)C)c3nc12,33.8*,-21.7,-1.9,-7.9,-3.1,-0.9
COc1ccc2nc3ccccc3nc2c1NC(=O)c1ccc(Cl)cc1Cl,3.9,-7.2,13.1,-53.2*,1.1,-15.2
CC(C)c1ccc(C(O)P(=O)(OC2CCCCC2)OC2CCCCC2)cc1 (stereo not given),35.2*,-9.0,22.1,1.2,.,.
Nc1ccc(S(=O)(=O)NNC(=O)C(=O)NNc2ccccn2)cc1,-2.3,6.9,5.0,-30.3*,1.1,-2.0
COc1ccc2c(CC(=O)Nc3ncc(C)s3)coc2c1,-1.8,-0.8,-4.8,-2.9,77.7*,0.7
CN1C=CC2=C(C#N)C(N)C(C#N)(C#N)[C@H](c3ccccc3)[C@H]2C1 (stereo not given in full),81.4*,12.9,30.1,?,41.2,?
O=C(CCCC(=O)N/N=C\c1ccccn1)N/N=C\c1ccccn1,0.4,-6.7,6.2,-4.4,0.0,-0.9
NC(=S)N=Nc1c(O)cc(O)c2[nH]c(=O)ccc12,.,10.8,.,.,23.6,15.5*
Cc1ccc(C)c(N2N=C(C(=O)N(CC(C)C)c3c(N)n(Cc4ccccc4)c(=O)[nH]c3=O)CCC2=O)c1,16.4,-7.5,61.3*,-0.2,2.2,-5.7
CC1(C)CC(=O)C=C(c2ccc(-c3ccccc3)cc2)C1,3.4,-5.0,6.2,.,1.9,-2.1
COC(=O)C(Nc1nccs1)(OC)C(F)(F)F (stereo not given),60.6*,12.8,7.1,-19.8,3.6,-0.2
CCNC(=O)c1cc2c(=O)n3cccc(C)c3nc2n(CCc2ccccc2)c1=N,15.8,5.6,-1.8,-65.8*,3.9,-0.7
CN(C)c1ccc(/C=C/c2cccc[n+]2[O-])cc1,30.9*,-64.2,-2.4,2.2,-1.7,-22.4
COc1ccc(-n2nc3c(=O)[nH][nH]c3cc2=O)cc1,19.6,-0.3,-5.8,-78.9*,1.3,-0.9
CN1C(=O)C(C)(C)c2cc(S(=O)(=O)N3CCN(c4ccccc4F)CC3)ccc21,4.4,-10.1,7.8,-0.5,-2.2,-0.3
CCOc1ccc2sc(NS(=O)(=O)c3ccc(OC)c(OC)c3)nc2c1,63.8*,1.8,9.0,0.5,0.7,-3.2
CCOC(=O)C1=CCC(c2cccc(C)c2)N(S(=O)(=O)c2ccc(C)cc2)C1 (stereo not given),.,8.8,.,.,.,.
